# Data reported in PubChem BioAssay (NCATS).
# Results filed as inconclusive are left out. The source made the active and inactive calls. The call rests on the fitted dose curve; in most records, active means well fitted inhibition curve with a large enough effect; inconclusive means small, poorly fitted or top-dose-only effect; inactive means flat fitted curve, though single readings scatter.
# Tested on: CP237
# Experiment: qHTS profiling for inhibitors of Plasmodium falciparum proliferation (AID 504749); further: nearly all actives have a fitted effect of over 60% in size;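 on activity, negative = inhibition: 0% = DMSO vehicle and full inhibition = artemisinin control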
# Conditions: P. falciparum in erythrocytes, SYBR Green DNA, 72 h; series mostly up to 28.7 µM; activity, negative = inhibition: at the top concentration
# Method in brief: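 Each compound contacts P. falciparum-infected red blood cells for 72 h at 37 C; lysis buffer (Tris, EDTA, saponin, Triton X, SYBR Green I) is added and fluorescence measured next morning; values normalized to controls.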
# Potency means the concentration at half of the fitted maximal effect.
Compound,"activity, negative = inhibition",Potency
C[C@H](N)Cc1ccccc1,-6.22% (inactive),–
C[C@]12C=CC(=O)C=C1CC[C@@H]1C2CC[C@]2(C)OC(=O)CCC12 (stereo not given in full),2.82% (inactive),–
OCC(O)[C@H]1O[C@@H]2O[C@H](C(Cl)(Cl)Cl)O[C@@H]2[C@H]1O (stereo not given in full),8.43% (inactive),–
CC1(C)[C@@H](C=C(Cl)Cl)[C@@H]1C(=O)OCc1c(F)c(F)cc(F)c1F,-0.0021% (inactive),–
CC1(C)S[C@@H]2[C@H](N)C(=O)N2C1C(=O)O (stereo not given in full),4.49% [at 12.8 µM] (inactive),–
C=C1Nc2ccccc2C(=O)N1c1ccccc1C,-1.71% (inactive),–
CC1OC(O[C@H]2C[C@@H](O)[C@]3(CO)[C@@H]4C(CC[C@]3(O)C2)[C@@]2(O)CC[C@H](C3=CC(=O)OC3)[C@@]2(C)C[C@H]4O)C(O)C(O)C1O (stereo not given in full),-12.7% (inactive),–
O=[N+]([O-])OC1CO[C@H]2C(O[N+](=O)[O-])COC12 (stereo not given in full),6.09% (inactive),–
CCOC(=O)/C=C(C)/C=C/CC(C)CCCC(C)C (stereo not given),3.93% (inactive),–
[S]=[Sb][S][Sb]=[S],6.45% (inactive),–
CN1C2CCC1C(C(=O)O)C(OC(=O)c1ccccc1)C2 (stereo not given),5.57% (inactive),–
C[C@@H]1CC[C@H]2[C@@H](C)C(=O)O[C@@H]3OC4(C)CC[C@@H]1C32OO4 (stereo not given in full),–,10 nM (active)
Nc1nc(O)c(-c2ccccc2)o1,2.93% (inactive),–
C=CC[N+]1(C)CCC23c4c5ccc(O)c4O[C@H]2C(=O)CC[C@@]3(O)C1C5 (stereo not given in full),10.6% (inactive),–
OC[C@@H](O)[C@H]1O[C@@H]2OC(C(Cl)(Cl)Cl)O[C@H]2[C@H]1O (stereo not given in full),1.27% (inactive),–
Cc1cc(C)cc(C(=O)OC2CC3CCC(C2)N3C)c1 (stereo not given),-25.4% (inactive),–
CCCN1CCCC2Cc3nc(N)ncc3CC21 (stereo not given),2.74% (inactive),–
COc1ccc2c3c1O[C@H]1[C@@H](O)C=C[C@H]4C(C2)NCCC341 (stereo not given in full),-3.42% (inactive),–
CCCCCC(O)C1C(=O)OC(C)C(O)\C=C/C=C\C=C/C=C\C=C(\C)C(O)C(O)C(O)CC(O)CC(O)CC(O)CC(O)CC1O (stereo not given),6.51% (inactive),–
CCCCCc1cc(O)c2c(c1)OC(C)(C)C1CC=C(C)CC21 (stereo not given),–,1780 nM (active)
